Reference: the supplement of paper PMC6089552
About 300 (9.4%) of roughly 3,200 compounds showed activity. Shown is part of a subset that was picked to be rich in actives.

Tested on: A673/TR/shEF
Experiment: cell viability (LOESS-normalised, relative to median of negative controls) (log2 ratio); higher = more viable cells (less compound effect), active = hit call of the paper (over 3 MAD below the median)
Details: treatment time: 72 h
How it was run: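 For three days, A673/TR/shEF Ewing sarcoma cells in 384-well plates (1,500 per well) were treated with library compounds at two or more concentrations or with DMSO controls, after doxycycline had been added or withheld 24 h beforehand to induce EWS-FLI1 shRNA knockdown. Viability was read by CellTiter-Glo luminescence on an Envision reader. The data were LOESS-corrected per plate, divided by the median of negative controls and log2-transformed.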

[1] = 0.25 µM, library screen: screen2, EWS-FLI1 expression: high (no doxycycline)
[2] = 0.25 µM, library screen: screen2, EWS-FLI1 expression: low (doxycycline-induced shRNA knockdown)
[3] = 2.5 µM, library screen: screen2, EWS-FLI1 expression: high (no doxycycline)
[4] = 2.5 µM, library screen: screen2, EWS-FLI1 expression: low (doxycycline-induced shRNA knockdown)
[5] = 0.25 µM, library screen: screen1, EWS-FLI1 expression: high (no doxycycline)
[6] = 0.25 µM, library screen: screen1, EWS-FLI1 expression: low (doxycycline-induced shRNA knockdown)
[7] = 2.5 µM, library screen: screen1, EWS-FLI1 expression: high (no doxycycline)
[8] = 2.5 µM, library screen: screen1, EWS-FLI1 expression: low (doxycycline-induced shRNA knockdown)
[9] = 0.025 µM, library screen: screen2, EWS-FLI1 expression: high (no doxycycline)
[10] = 0.025 µM, library screen: screen2, EWS-FLI1 expression: low (doxycycline-induced shRNA knockdown)
[11] = 25 µM, library screen: screen2, EWS-FLI1 expression: high (no doxycycline)
[12] = 25 µM, library screen: screen2, EWS-FLI1 expression: low (doxycycline-induced shRNA knockdown)
[13] = 0.103 µM, library screen: screen3, EWS-FLI1 expression: high (no doxycycline)
[14] = 0.103 µM, library screen: screen3, EWS-FLI1 expression: low (doxycycline-induced shRNA knockdown)
[15] = 0.308 µM, library screen: screen3, EWS-FLI1 expression: high (no doxycycline)
[16] = 0.308 µM, library screen: screen3, EWS-FLI1 expression: low (doxycycline-induced shRNA knockdown)
[17] = 0.926 µM, library screen: screen3, EWS-FLI1 expression: high (no doxycycline)
[18] = 0.926 µM, library screen: screen3, EWS-FLI1 expression: low (doxycycline-induced shRNA knockdown)
[19] = 2.8 µM, library screen: screen3, EWS-FLI1 expression: high (no doxycycline)
[20] = 2.8 µM, library screen: screen3, EWS-FLI1 expression: low (doxycycline-induced shRNA knockdown)
[21] = 8.3 µM, library screen: screen3, EWS-FLI1 expression: high (no doxycycline)
[22] = 8.3 µM, library screen: screen3, EWS-FLI1 expression: low (doxycycline-induced shRNA knockdown)
[23] = 25 µM, library screen: screen3, EWS-FLI1 expression: high (no doxycycline)
[24] = 25 µM, library screen: screen3, EWS-FLI1 expression: low (doxycycline-induced shRNA knockdown)
[25] = 0.025 µM, library screen: screen1, EWS-FLI1 expression: high (no doxycycline)
[26] = 0.025 µM, library screen: screen1, EWS-FLI1 expression: low (doxycycline-induced shRNA knockdown)
[27] = 25 µM, library screen: screen1, EWS-FLI1 expression: high (no doxycycline)
[28] = 25 µM, library screen: screen1, EWS-FLI1 expression: low (doxycycline-induced shRNA knockdown)

Measured: cell viability (log2)

CC(C)(C)[C@]1(O)CCN2CC3c4ccccc4CCc4cccc(c43)[C@@H]2C1 (some centres undefined)
inactive: [1] 0.166 | [2] 0.165 | [3] 0.11 | [4] 0.076

CC12CCC3c4ccc(OCc5ccccc5)cc4CCC3C1C[C@@H](O)[C@@H]2O (some centres undefined)
inactive: [5] 0.0858 | [6] 0.0634 | [7] 0.147 | [8] 0.17

COc1cc(NC(C)CCCN)c2ncccc2c1 (centres undefined)
inactive: [9] 0.0561 | [10] -0.00137 | [5] 0.054 | [6] 0.199 | [1] 0.0891 | [2] 0.0483 | [7] 0.127 | [8] 0.305 | [3] 0.104 | [4] -0.00544 | [12] -0.0311
active: [11] -0.632

CCCCC1=NC2(CCCC2)C(=O)N1Cc1ccc(-c2ccccc2-c2nn[nH]n2)cc1
inactive: [13] 0.107 | [14] 0.0606 | [5] 0.058 | [6] 0.0291 | [15] -0.0112 | [16] 0.0296 | [17] 0.00566 | [18] 0.0237 | [7] 0.0857 | [8] 0.072 | [19] 0.0909 | [20] 0.0243 | [21] 0.0907 | [22] 0.057 | [23] 0.0719 | [24] 0.134

CC(C)[C@@H]1CC[C@@H](C)CC1=O
inactive: [5] 0.057 | [6] 0.0478 | [7] 0.148 | [8] 0.0792

CN1CCCC(n2nc(Cc3ccc(Cl)cc3)c3ccccc3c2=O)CC1 (centres undefined)
inactive: [13] 0.00451 | [14] 0.0233 | [15] 0.0154 | [16] 0.0686 | [17] 0.0285 | [18] 0.0485 | [19] 0.0385 | [20] 0.0809 | [21] 0.0197 | [22] 0.0247 | [23] -0.00429 | [24] -0.0202

O=C(c1cc(Cc2n[nH]c(=O)c3ccccc23)ccc1F)N1CCN(C(=O)C2CC2)CC1
active: [23] -0.244 | [24] -0.143
inactive: [13] -0.00614 | [14] 0.0146 | [15] -0.0732 | [16] -0.0144 | [17] 0.00937 | [18] 0.0508 | [19] -0.137 | [20] 0.0104 | [21] -0.158 | [22] -0.00135

CC(=O)[C@H]1CCC2C3CC=C4C[C@@H](OS(=O)(=O)O)CC[C@]4(C)C3CC[C@@]21C (some centres undefined)
inactive: [1] 0.147 | [2] 0.0952 | [3] 0.0185 | [4] -0.0104

COc1ccc(-c2coc3c(OC)c(OC)cc(OC)c3c2=O)cc1
inactive: [5] 0.0837 | [6] 0.0693 | [7] 0.102 | [8] 0.078

CCOc1ccccc1N1C(=O)c2cccc3cccc(c23)C1=O
inactive: [5] 0.0619 | [6] 0.0408 | [7] 0.058 | [8] 0.0712

Cc1ccc(-c2nn(C(C)(C)C)c3ncnc(N)c23)cc1
inactive: [25] 0.00835 | [26] -0.00557 | [5] 0.0184 | [6] 0.0452 | [7] -0.0765 | [8] 0.104 | [28] -0.07
active: [27] -0.108

CC(C)(C)n1nc(-c2ccc(Cl)cc2)c2c(N)ncnc21
inactive: [25] 0.227 | [26] -0.0277 | [5] 0.174 | [6] 0.0475 | [8] 0.0249 | [28] -0.00123
active: [7] -0.388 | [27] -0.453

CCc1nc(N)nc(N)c1-c1ccc(Cl)cc1
inactive: [9] 0.129 | [10] 0.0541 | [13] 0.0417 | [14] 0.0477 | [5] 0.0408 | [6] 0.123 | [1] 0.112 | [2] 0.0163 | [15] 0.0837 | [16] 0.135 | [17] 0.0823 | [18] 0.107 | [7] 0.0817 | [8] 0.0354 | [3] 0.122 | [4] 0.129 | [19] 0.0808 | [20] 0.046 | [21] 0.0995 | [22] 0.0615 | [11] 0.0523 | [12] -0.0463 | [23] 0.153 | [24] 0.146

C=CC(=O)N1CCC[C@@H](n2nc(-c3ccc(Oc4ccccc4)cc3)c3c(N)ncnc32)C1
inactive: [13] -0.0901 | [14] 0.0229 | [15] -0.0466 | [16] 0.0297 | [17] 0.021 | [18] 0.0235 | [19] -0.0315 | [20] 0.0823 | [21] -0.0558 | [22] 0.16 | [23] -0.158 | [24] 0.0664

CC(=O)Oc1cc2c(c(C)c1OC(C)=O)CC=C1[C@@]2(C)CC[C@@]2(C)[C@@H]3C[C@](C)(C(=O)O)CC[C@]3(C)CC[C@]12C
inactive: [5] 0.0258 | [6] 0.000386 | [7] 0.0381 | [8] 0.209

CCN1CCN(CC(O)COc2cc(C)c(Cl)c(C)c2)CC1 (centres undefined)
inactive: [5] 0.082 | [6] 0.0372 | [7] 0.096 | [8] 0.29

CCCCCCCCCC(=O)N[C@@H](Cc1c[nH]c2ccccc12)C(=O)N[C@@H](CC(N)=O)C(=O)N[C@@H](CC(=O)O)C(=O)NC1C(=O)NCC(=O)N[C@@H](CCCN)C(=O)N[C@@H](CC(=O)O)C(=O)N[C@H](C)C(=O)N[C@@H](CC(=O)O)C(=O)NCC(=O)N[C@H](CO)C(=O)N[C@@H](C(C)CC(=O)O)C(=O)N[C@@H](CC(=O)c2ccccc2N)C(=O)OC1C (some centres undefined)
inactive: [13] -0.000338 | [14] -0.000608 | [15] 0.0186 | [16] 0.0343 | [17] 0.103 | [18] 0.0444 | [19] 0.0611 | [20] 0.0124 | [21] 0.0568 | [22] 0.116 | [23] -0.0118 | [24] -0.0633

COc1cc(OC)cc(C(CNc2ncnc3c2ncn3C2O[C@H](CO)[C@@H](O)[C@H]2O)c2ccccc2C)c1 (some centres undefined)
inactive: [1] 0.151 | [2] 0.0311 | [3] 0.147 | [4] 0.121

C#CCCCCCCCCCCC[C@@H](O)C[C@@H](O)COC(C)=O
inactive: [5] 0.145 | [6] 0.0417 | [7] 0.08 | [8] 0.0325

COc1ccc(CN2CCN(Cc3ccccc3C(F)(F)F)CC2)c(OC)c1OC
inactive: [5] -0.00682 | [6] 0.0327 | [7] 0.087 | [8] 0.144

CC=C(C)C(=O)OC1Cc2c(ccc3ccc(=O)oc23)OC1(C)C (centres undefined)
inactive: [5] 0.052 | [6] 0.0529 | [7] 0.186 | [8] 0.0456

CCCCCCCCCCCCCCCCCCOCC(O)CO (centres undefined)
inactive: [5] 0.0496 | [6] 0.117 | [7] 0.142 | [8] 0.0249

COc1ccc2c(c1)OC[C@@H](Cc1ccc(OC)c(OC)c1)[C@@H]2O
inactive: [5] 0.137 | [6] -0.0181 | [7] 0.209 | [8] 0.0843

COc1ccc2c(c1)OCC(Cc1ccc(OC)c(OC(C)=O)c1)C2=O (centres undefined)
inactive: [5] 0.0793 | [6] -0.0163 | [8] -0.0188
active: [7] -0.246

COc1ccc2c(c1)OC[C@@H](Cc1ccc(OC)c(OC)c1)C2=O
inactive: [5] -0.018 | [6] 0.0264 | [7] 0.11 | [8] 0.0741

Oc1cc(O)c2c(c1)O[C@H](c1cc(O)c(O)c(O)c1)[C@H](O)[C@H]2c1c(O)cc(O)c2c1O[C@H](c1cc(O)c(O)c(O)c1)[C@H](O)[C@H]2c1c(O)cc(O)c2c1O[C@H](c1cc(O)c(O)c(O)c1)[C@H](O)C2
inactive: [5] -0.0224 | [6] 0.066 | [7] 0.107 | [8] 0.0716

OC[C@H]1O[C@@H](O[C@H]2[C@H](O)[C@@H](O)C(O)O[C@@H]2CO)[C@H](O)[C@@H](O)[C@@H]1O (some centres undefined)
inactive: [5] -0.0294 | [6] 0.0659 | [7] 0.116 | [8] 0.0995

CC(C)(C)C(=O)OCOP(=O)(COCCn1cnc2c(N)ncnc21)OCOC(=O)C(C)(C)C
inactive: [13] -0.0455 | [14] 0.0657 | [15] -0.0326 | [16] 0.0345 | [17] -0.105 | [18] -0.0287 | [20] -0.0209 | [22] -0.0516
active: [19] -0.371 | [21] -0.686 | [23] -1.44 | [24] -0.304

Nc1ncnc2c1ncn2[C@@H]1O[C@H](COP(=O)(O)O)[C@@H](O)[C@H]1O
inactive: [5] 0.101 | [6] -0.0633 | [7] 0.171 | [8] 0.117

C[C@H](Cn1cnc2c(N)ncnc21)OCP(=O)(O)O
inactive: [13] 0.0857 | [14] 0.09 | [1] 0.128 | [2] 0.113 | [15] 0.00908 | [16] 0.0155 | [17] 0.0338 | [18] 0.0939 | [3] 0.189 | [4] 0.0365 | [19] 0.0533 | [20] 0.0269 | [21] -0.0007 | [22] 0.0852 | [23] 0.0436 | [24] 0.126

CC1CCC(O)C/C1=C/C=C1\CCCC2(C)C1CCC2C(C)/C=C/C(C)C(C)C (centres undefined)
inactive: [5] 0.0469 | [6] 0.0169 | [7] 0.0774 | [8] 0.0401
